This is a sample that favours compounds with a hit; in the whole collection about 1.1% have one here.
NR2F2 inh – NR2F2 (human) inhibition, primary screen; HEK293T NGFI-A luciferase reporter, luminescence; AID 686940; inhibition, % at 8.6 µM; P24468; hit rate 0.7% among 370,000;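 active means inhibition above a per-plate cutoff, mean inhibition of test wells between control levels plus 3 SD, cut at about 38% in these data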;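 further: cells cotransfected with COUP-TFII expression vector driving the NGFI-A reporter; 0% = median of COUP-TF2 test wells and 100% = reporter-only cells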
SRC1 inh – inhibitors of human steroid receptor coactivator 1 (SRC1). hit rate 0.12% among 360,000. HEK293 GAL4-SRC1 luciferase reporter, luminescence. inhibition, % at 3.6 µM. Q15788;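 active means inhibition above the campaign mean plus 3 SD, with each screening campaign given its own cutoff, cut at about 60% in these data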;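 further: 0% = DMSO treated cells and 100% = gossypol at 36 µM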
NCOA2 inhibitor – human SRC2 (NCOA2) inhibition; Q15596; HEK293 GAL4-SRC2 luciferase reporter, luminescence; inhibition, % at 9 µM; AID 651957; hit rate 0.17% among 370,000;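 active means inhibition above the mean inhibition of all tested compounds plus 3 SD, set per campaign, cut at about 52% in these data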;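 further: 0% = DMSO treated cells and 100% = cells given Gossypol at 36 µM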
NCOA3 inh – human NCOA3 inhibition; HEK293 GAL4-SRC3 luciferase reporter, luminescence; inhibition, % at 3.6 µM; hit rate 0.17% among 360,000;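 active means inhibition above a per-campaign cutoff, the mean of all compounds plus 3 SD, cut at about 60% in these data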;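 further: 0% = DMSO-treated cells and 100% = gossypol-treated cells at 36 µM; higher means less SRC3-driven luciferase light from the GAL4 reporter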
Target sequence (Q9Y6Q9 whole entry, looked up, the tested form may be a part): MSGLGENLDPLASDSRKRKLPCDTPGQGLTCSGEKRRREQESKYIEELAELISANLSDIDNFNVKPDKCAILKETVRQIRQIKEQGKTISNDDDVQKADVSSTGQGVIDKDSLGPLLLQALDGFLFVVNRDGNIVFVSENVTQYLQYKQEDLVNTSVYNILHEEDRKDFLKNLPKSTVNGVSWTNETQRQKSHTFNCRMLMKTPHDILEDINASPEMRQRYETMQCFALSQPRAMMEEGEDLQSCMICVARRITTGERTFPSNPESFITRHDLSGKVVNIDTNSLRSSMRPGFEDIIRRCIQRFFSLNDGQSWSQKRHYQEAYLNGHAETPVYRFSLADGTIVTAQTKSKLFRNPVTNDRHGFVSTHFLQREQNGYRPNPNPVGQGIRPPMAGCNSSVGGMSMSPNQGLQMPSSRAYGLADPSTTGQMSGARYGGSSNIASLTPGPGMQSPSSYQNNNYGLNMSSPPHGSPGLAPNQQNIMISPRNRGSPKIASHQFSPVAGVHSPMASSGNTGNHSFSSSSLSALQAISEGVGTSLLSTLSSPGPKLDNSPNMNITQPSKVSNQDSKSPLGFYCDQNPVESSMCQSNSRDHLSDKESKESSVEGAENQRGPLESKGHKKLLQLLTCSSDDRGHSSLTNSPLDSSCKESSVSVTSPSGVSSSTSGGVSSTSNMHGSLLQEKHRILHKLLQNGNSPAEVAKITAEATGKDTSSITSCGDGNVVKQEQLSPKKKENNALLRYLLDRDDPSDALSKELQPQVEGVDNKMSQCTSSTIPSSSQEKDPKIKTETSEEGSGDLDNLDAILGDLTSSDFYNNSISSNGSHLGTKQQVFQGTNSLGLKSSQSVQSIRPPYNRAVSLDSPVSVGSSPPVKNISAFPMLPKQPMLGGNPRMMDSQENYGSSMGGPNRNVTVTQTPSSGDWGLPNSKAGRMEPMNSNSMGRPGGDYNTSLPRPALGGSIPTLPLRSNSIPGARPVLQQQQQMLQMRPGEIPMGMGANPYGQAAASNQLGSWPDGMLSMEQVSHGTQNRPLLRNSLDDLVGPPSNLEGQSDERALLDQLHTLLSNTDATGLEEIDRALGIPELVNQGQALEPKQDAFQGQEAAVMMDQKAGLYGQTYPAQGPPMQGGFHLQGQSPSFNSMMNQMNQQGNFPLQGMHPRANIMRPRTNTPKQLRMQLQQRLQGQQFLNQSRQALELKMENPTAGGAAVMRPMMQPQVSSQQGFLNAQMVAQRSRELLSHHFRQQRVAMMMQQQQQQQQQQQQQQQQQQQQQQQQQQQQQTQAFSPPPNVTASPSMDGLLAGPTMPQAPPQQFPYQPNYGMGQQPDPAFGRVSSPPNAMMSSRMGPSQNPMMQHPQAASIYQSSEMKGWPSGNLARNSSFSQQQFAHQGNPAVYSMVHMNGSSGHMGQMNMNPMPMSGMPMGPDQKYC
GalR3 antag – antagonists of human GalR3; O60755; HEK293 GalR3-CNG cAMP membrane potential fluorescence; galR3 body fused to GalR1 C-terminus; inhibition, % at 3 µM; hit rate 0.44% among 360,000;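 active means inhibition above the screen-wide average plus 3 SD, cut at about 13% in these data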;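 further: forskolin and galanin both at EC90 stimulate the cells; cAMP rise reported by CNG channel membrane potential dye signal; 0% = forskolin plus galanin with DMSO and 100% = forskolin alone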
NR5A2 inv ag – inverse agonists of human LRH-1 (NR5A2) | O00482 | HEK293T StAR-luciferase reporter, LRH-1 transfected, 24 h | inhibition, % at 3.6 µM | hit rate 0.13% among 360,000 | AID 602396;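 active means inhibition above the mean inhibition of all tested compounds plus 3 SD, cut at about 73% in these data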;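 further: 0% = DMSO wells and 100% = reporter-only cells lacking LRH-1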
GalR3 antag conf – confirmation of human galanin receptor 3 antagonists; AID 652245; hit rate 59% among 1,600; HEK293 GalR3 CNG cAMP biosensor, membrane potential fluorescence; galR3 fused to GalR1 carboxy tail; challenged with forskolin and galanin at EC90; inhibition, % at 3 µM; shares compounds with GalR3 antag;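 active means inhibition above the primary screen's cutoff, the mean inhibition of all screened compounds plus 3 SD, cut at about 13% in these data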;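 further: 0% = forskolin plus galanin and 100% = forskolin alone with DMSO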
CNG parental – parental cell agonism counter-screen for GalR3 antagonists. shares compounds with GalR3 antag. HEK293-CNG parental cells, cAMP membrane potential fluorescence; normalised: DMSO wells 0%, forskolin wells 100%. activation, % at 3 µM. hit rate 10% among 1,600; in the data active means activation above about 1.3%
The depositor's hits bear a star; / = no result shown.

SMILES	NR2F2 inh	SRC1 inh	NCOA2 inhibitor	NCOA3 inh	GalR3 antag	NR5A2 inv ag	GalR3 antag conf	CNG parental
COC(=O)[C@H](CC(C)C)N(Cc1cn(Cc2ccc(C)cc2)nn1)S(=O)(=O)c1ccc(F)cc1Br	11	/	28	/	/	/	/	/
COc1ccc(CC(=O)Nc2cccc(S(=O)(=O)N3CCCCCC3)c2)cc1OC	79*	27	23	29	104*	51	99*	-1
CC(=O)N(Cc1ccc(F)cc1)C1=C(NCCc2ccccc2)C(=O)c2ccccc2C1=O	55*	2	44	17	-3	28	/	/
Cc1ccsc1C1C(C#N)=C(N)Oc2n[nH]c(C)c21 (stereo unspecified)	-4	-26	21	10	30*	0	-1	0
CC1(C)C(=O)Nc2ccccc2N1C(=O)COC(=O)c1cc(S(=O)(=O)N2CCOCC2)ccc1F	2	10	-34	13	39*	13	16*	0
O=C(N/N=C1\CC2CC=CC12)c1ccc(Br)cc1 (stereo unspecified)	-5	6	-15	6	-2	-10	/	/
CC1=NNC(=O)/C1=C\c1cn(-c2ccccc2)nc1-c1ccccc1	14	-23	-13	3	48*	8	55*	0
O=C(Nc1ccc2c(c1)Cc1ccccc1-2)NC1CCCCN(Cc2cccc(Cl)c2)C1=O (stereo unspecified)	-7	/	-11	/	/	/	/	/
COCc1[nH]nc2c1C(c1cccc(C(F)(F)F)c1)N(c1ccc(OC)cc1)C2=O (stereo unspecified)	9	/	6	/	-2	/	/	/
COc1ccc(NC(=O)/C=C/c2cc(Br)ccc2OC)cc1	-4	3	14	3	-3	0	/	/
O=C(Nc1ccc(Cl)c(S(=O)(=O)N2CCOCC2)c1)c1ccncc1	-73	14	-15	7	43*	5	7	0
O=c1c2cc3cc(Cl)ccc3nc2ncn1CCc1c[nH]c2ccccc12	-8	/	-8	/	/	/	/	/
COc1ccc(C2CC(=O)c3cc(OC)c(OC)cc32)cc1OC (stereo unspecified)	16	13	26	1	-3	-2	/	/
Cc1sc2ncnc(NCC3CCCO3)c2c1C (stereo unspecified)	11	-7	16	11	-4	23	/	/
COc1cc(C=Nn2c(-c3cc(-c4ccccc4)n[nH]3)n[nH]c2=S)ccc1OC(C)=O	-35	/	-29	/	/	/	/	/
O=C(CN1C(=O)C2CCCCN2C(=O)c2ccccc21)N1CCCC1 (stereo unspecified)	3	/	0	/	/	/	/	/
COc1ccc(C(=S)N2CCCCCC2)cc1	-14	-10	3	-12	13*	4	0	0
CCCCCCn1cc(CN2CC=CS2(=O)=O)nn1	0	/	-16	/	/	/	/	/
COC(=O)C1=C(C)N(Cc2ccccc2C(F)(F)F)C(=NCc2ccccc2)NC1c1cccc(F)c1 (stereo unspecified)	13	/	20	/	-7	/	/	/
CCc1c(C)nc2ncnn2c1NCCc1ccc(OC)c(OC)c1	23	-1	-9	-29	-7	13	/	/
N#Cc1cc(-c2ccccc2)oc1NC(=O)c1ccco1	-16	-26	-38	-15	29*	-20	16*	0
CCN(c1ccccc1)S(=O)(=O)c1ccc(C(=O)Oc2ccc(C(C)=O)cc2)cc1	4	0	7	13	14*	9	-2	0
O=C(O)C1CCCCC1C(=O)Nc1ccc2c(c1)OCCO2 (stereo unspecified)	26	43	55*	49	-4	63	/	/
CCC(C)C(=O)Nn1c(C2CC2)nc2cc(OC)c(OC)cc2c1=O (stereo unspecified)	-22	-25	-11	-11	25*	8	29*	0
O=C(Nc1cccc(N=Cc2cc(Br)cc(Br)c2O)c1)c1ccco1	5	-29	-30	-7	17*	1	14*	0
SMILES	NR2F2 inh	SRC1 inh	NCOA2 inhibitor	NCOA3 inh	GalR3 antag	NR5A2 inv ag	GalR3 antag conf	CNG parental
Cc1ccc(C2C(C#N)=C(N)Oc3cc4c(cc32)OCO4)cc1 (stereo unspecified)	1	-10	-10	-2	1	13	/	/
Cc1cccc(C)c1OCc1cc(C(=O)NC2CCC2)no1	-10	-26	-22	-17	-2	-42	/	/
CC1=CC(C)(C)N2C(=O)C(=Nc3ccc(O)cc3)c3cccc1c32	6	-18	-5	-2	16*	-15	2	1
Cc1cc(NC(=O)/C=C/c2ccccc2)c(C(C)C)cc1O	4	-15	-27	9	19*	-3	23*	0
FC(F)(F)c1ccccc1Cc1c(-c2ccco2)nc2c3ccccc3ccn12	-5	/	-31	/	19*	/	35*	1
COc1ccc(CNc2nc(S(=O)(=O)c3ccccc3)c(Cl)s2)cc1OC	21	-14	24	14	85*	8	-5	0
COc1ccc(OCC(O)CNC(=O)c2ccc(OC)cc2)cc1 (stereo unspecified)	-2	2	6	0	14*	-5	4	0
O=C(Nc1cccc(N=Cc2cc(Cl)cc(Br)c2O)c1)c1ccco1	7	-23	-4	3	1	15	/	/
COc1ccc(CN2CCC(CO)(Cc3cccc(C(F)(F)F)c3)CC2)cc1Cn1cccn1	7	-20	3	19	16*	1	4	3.9*
COC(=O)c1ccc(C2=NOC(C)(c3sc(-c4ccccc4)nc3C)C2)cc1 (stereo unspecified)	-77	6	5	-37	/	-3	32*	1.5*
CCC(C)c1ccc(NC(=O)COC(=O)c2nc3nccc(C)n3n2)cc1 (stereo unspecified)	-13	-9	-14	13	15*	-17	14*	0
CCCCCOc1ccc(/C=N/NC(=O)CSc2nnc(-c3ccc(OC)cc3)n2-c2ccc(C)cc2)cc1	-1	/	9	/	/	/	/	/
CCOC(=O)[C@]12CCCC3=C1N(CCC3)C(=O)[C@@H](CC(=O)NCCC(C)C)C2	-5	/	-21	/	/	/	/	/
O=C(CCc1ccccc1)N[C@H]1[C@@H](OC(=O)c2cnccn2)CCC[C@]12C(=O)N(Cc1ccccc1)c1ccccc12	-3	/	10	/	/	/	/	/
CCOC(=O)CSc1nc(N)c(C#N)c(-c2ccc(OCC)cc2)c1C#N	10	-1	7	0	-8	-7	/	/

Bioassay records as filed in PubChem.
